These results are taken from PubChem BioAssay (EPA / NIEHS).

Active and inactive are the calls of the source. The calls were made as follows: active = hit-call score of the fitted dose curve at least 0.9, where 1 is the maximum; inactive = score below 0.9.

Assay [1] can be described thus: ATG_GLI_CIS: Attagene CIS-FACTORIAL HepG2 Assay for human Zinc Finger Protein GLI1 (AID 2282945). As to conditions: HepG2, Attagene cis-factorial reporter mRNA, GLI element; actives raise or lower the signal. Summed up:
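Transiently transfected HepG2 cells report endogenous transcription factor activity via cis-element-driven reporter units. After 24 h compound exposure, reporter mRNA was measured by RT-PCR with capillary electrophoresis; bidirectional fitting against DMSO baseline.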

For assay [2], the target named is Bile acid receptor (Homo sapiens) (UniProt Q96RI1). Put plainly: ATG_IR1_CIS: Attagene CIS-FACTORIAL HepG2 Assay for human Nuclear Receptor Subfamily 1 Group H Member 4 (NR1H4), IR1 submotif (AID 2282946). The note with it: IR1 reporter transcription, actives raise or lower the signal. The method in brief: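 Fluorescence of capillary-separated, HpaI-digested RT-PCR reporter products gave IR1-element mRNA induction in HepG2 cells 24 h after dosing. Endogenous transcription factors drove the cis-regulated reporters; activity was fitted bidirectionally against DMSO.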

Assay [3] in a line: ATG_GRE_CIS: Attagene CIS-FACTORIAL HepG2 Assay for human Glucocorticoid Response Elements (GRE) (AID 2282947). As to conditions: HepG2 GRE cis-reporter, Attagene multiplex mRNA; actives raise or lower the signal. Summed up:
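Read-out: fluorescent reporter-transcript fragments separated by capillary electrophoresis after RT-PCR. Transiently transfected HepG2 cells carrying cis-element-driven reporter units were dosed for 24 h; gain or loss of signal fitted against DMSO control.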

A short description of assay [4]: ATG_ISRE_CIS: Attagene CIS-FACTORIAL HepG2 Assay for human Interferon Regulatory Factor 1 (IRF1) binding to an Interferon-Stimulated Response Element (ISRE) (AID 2282948). The note with it: HepG2 ISRE cis-reporter (Attagene), mRNA transcription readout; actives raise or lower the signal. Summed up:
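Multiplexed mRNA reporter readout in human liver HepG2 cells: cis-element-driven reporters transfected, compound added for 24 h, transcripts amplified, fluorescently labelled and sized by capillary electrophoresis; curve fitting bidirectional against DMSO.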

Assay [5] can be described thus: ATG_M_32_CIS: Attagene CIS-FACTORIAL HepG2 Assay for M32 Transcription Factor (Internal Marker) (AID 2282949).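 Also: background control marker of the multiplexed CIS panel rather than a real target.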 As to conditions: HepG2 Attagene cis-factorial M32 reporter, mRNA; actives raise or lower the signal. The method in brief: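 Using DMSO as baseline, bidirectional curve fits were applied to reporter mRNA signals. These came from transiently transfected HepG2 cells exposed for 24 h, with RNA analysed by RT-PCR, FAM primer extension, HpaI digestion and CE.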

Assay [6] is described as follows: ATG_M_06_CIS: Attagene CIS-FACTORIAL HepG2 Assay for M06 Transcription Factor (Internal Marker) (AID 2282950). As to conditions: HepG2 Attagene CIS-FACTORIAL M06 internal marker reporter; actives raise or lower the signal. Summed up: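 Terse: HepG2, transient MRTU transfection (FuGene 6), 24 h dosing; total RNA, oligo(dT) RT, PCR, FAM label, HpaI cut, capillary electrophoresis; bidirectional fit vs DMSO baseline; background-control endpoint.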

Assay [7] deals with Hypoxia-inducible factor 1-alpha (Homo sapiens) (UniProt Q16665). Put plainly: ATG_HIF1a_CIS: Attagene CIS-FACTORIAL HepG2 Assay for human Hypoxia Inducible Factor 1 (HIF1A) (AID 2282951). The note with it: HepG2 Attagene cis-factorial HIF1a reporter transcription; actives raise or lower the signal. Summed up:
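After 24 h chemical exposure of reporter-transfected HepG2 cells, reporter cDNA was PCR-amplified, labelled by 6-FAM primer extension (2 min 95 C, 20 s 68 C, 10 min 72 C), HpaI-cut (2 h, 37 C) and analysed by CE.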

For assay [8], the target named is Hepatocyte nuclear factor 6 (Homo sapiens) (UniProt Q9UBC0). Put plainly: ATG_HNF6_CIS: Attagene CIS-FACTORIAL HepG2 Assay for human Hepatocyte Nuclear Factor 6 (HNF6) (AID 2282952). As to conditions: HepG2 Attagene cis-factorial HNF6 reporter transcription; actives raise or lower the signal. Summed up: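 Endogenous transcription factor activity in human HepG2 liver cells was captured through cis-regulated reporter constructs. After 24 h treatment, reporter mRNA was measured by RT-PCR with capillary electrophoresis, and activity was fitted in both directions relative to DMSO.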

Assay [9] concerns the target Heat shock factor protein 1 (Homo sapiens) (UniProt Q00613). Put plainly: ATG_HSE_CIS: Attagene CIS-FACTORIAL HepG2 Assay for human Heat Shock Transcription Factor 1 (HSE) (AID 2282953). The note with it: HepG2 HSE cis-reporter, Attagene RNA transcription; actives raise or lower the signal. The method in brief:
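Read-out: fluorescence of reporter-specific RT-PCR fragments separated by capillary electrophoresis. HepG2 carrying transfected cis-element reporter units; 24 h dosing; activity fitted in both directions relative to DMSO baseline.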

Assay [10] can be described thus: ATG_MRE_CIS: Attagene CIS-FACTORIAL HepG2 Assay for human Metal Responsive Element (MRE) (AID 2282954). The note with it: HepG2 MRE cis-reporter transcription, Attagene multiplex; actives raise or lower the signal. Summed up: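 RT-PCR/capillary electrophoresis readout of reporter mRNA, 24 h post-dosing, in HepG2 cells transfected with multiplexed cis-regulated reporter constructs. Gain or loss of signal fitted bidirectionally against DMSO baseline.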

A short description of assay [11]: ATG_PBREM_CIS: Attagene CIS-FACTORIAL HepG2 Assay for human Phenobarbital-responsive Enhancer Module (PBREM) (AID 2282955). The note with it: HepG2 PBREM cis-reporter, Attagene multiplexed transcription; actives raise or lower the signal. Summed up:
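Measures endogenous factor action on a phenobarbital-responsive enhancer module. HepG2 transiently carrying cis reporters, 24 h treatment, mRNA read-out by RT-PCR plus capillary electrophoresis.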

The target of assay [12] is Paired box protein Pax-6 (Homo sapiens) (UniProt P26367). Put plainly: ATG_Pax6_CIS: Attagene CIS-FACTORIAL HepG2 Assay for human Paired Box 6 (PAX6) (AID 2282956). As to conditions: HepG2 CIS-FACTORIAL PAX6 reporter transcription, RNA readout; actives raise or lower the signal. Summed up: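 Fluorescent RT-PCR products separated by capillary electrophoresis report PAX6-linked promoter mRNA in HepG2 cells 24 h post-dose. Curves fitted bidirectionally, DMSO as negative control.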

The nature of assay [13]: ATG_PPRE_CIS: Attagene CIS-FACTORIAL HepG2 Assay for human Peroxisome Proliferator-activated Response Element (PPRE) (AID 2282958). The note with it: HepG2 PPRE cis-element reporter, Attagene transcription factor profiling; actives raise or lower the signal. The method in brief: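 PPRE activity in HepG2: transient cis-reporter transfection, 24 h compound incubation, reporter mRNA by RT-PCR and CE fluorescence; gain/loss fitted against DMSO.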

The nature of assay [14]: ATG_RORE_CIS: Attagene CIS-FACTORIAL HepG2 Assay for human RAR-related Orphan Receptor Element (RORE) (AID 2282959). As to conditions: HepG2 Attagene cis-factorial RORE reporter, mRNA; actives raise or lower the signal. Summed up:
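A 24-hour exposure of transfected HepG2 hepatoma cells precedes RNA isolation and reporter RT-PCR. Labeled products are digested with HpaI and resolved by capillary electrophoresis, with gain or loss of signal scored relative to DMSO.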

A short description of assay [15]: ATG_Sox_CIS: Attagene CIS-FACTORIAL HepG2 Assay for human SRY-box transcription factor (SOX) (AID 2282960). As to conditions: HepG2 Attagene cis-factorial SOX reporter, mRNA; actives raise or lower the signal. The method in brief: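 HepG2, cis reporter units, 24 h exposure. Reporter mRNA: RT-PCR → FAM labelling → HpaI → CE fluorescence. Bidirectional fit vs DMSO.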

Assay [16] concerns the target Transcription factor Sp1 (Homo sapiens) (UniProt P08047). Put plainly: ATG_Sp1_CIS: Attagene CIS-FACTORIAL HepG2 Assay for human Specificity Protein 1 (Sp1) (AID 2282961). The note with it: HepG2 Sp1 cis-reporter transcription, actives raise or lower the signal. The method in brief:
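Liver-derived HepG2 cells, cis-element reporter library, 24 h treatment; RNA isolated, cDNA amplified with reporter-specific primers, FAM-labeled fragments sized on capillary analyzer. DMSO baseline, bidirectional curve fit.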

Assay [17] is described as follows: ATG_SREBP_CIS: Attagene CIS-FACTORIAL HepG2 Assay for human Sterol Regulatory Element Binding (SREBP) (AID 2282962). As to conditions: HepG2 Attagene cis-factorial SREBP reporter, mRNA; actives raise or lower the signal. Summed up: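 Endogenous factor activity is measured in HepG2 through multiplexed reporter units under cis-element control. Following a 24 h incubation, reporter transcripts are reverse-transcribed, PCR-amplified and sized by capillary electrophoresis; activity is fitted in both directions relative to DMSO.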

Assay [18] deals with Signal transducer and activator of transcription 3 (Homo sapiens) (UniProt P40763). Put plainly: ATG_STAT3_CIS: Attagene CIS-FACTORIAL HepG2 Assay for human Signal Transducer and Activator of Transcription 3 (STAT3) (AID 2282963). The note with it: HepG2, Attagene cis-factorial STAT3 reporter transcription; actives raise or lower the signal. Summed up: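 Readout: fluorescent reporter mRNA fragments resolved by capillary electrophoresis. Setup: HepG2 transfected with MRTUs reporting endogenous transcription-factor activity, dosed 24 h. Gain or loss of signal fitted bidirectionally against DMSO control.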

Assay [19] can be described thus: ATG_TA_CIS: Attagene CIS-FACTORIAL HepG2 Assay for human TA Basal Promoter (AID 2282964). The note with it: HepG2 Attagene CIS-factorial TA basal promoter reporter; actives raise or lower the signal. Summed up:
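Transfected HepG2, 24 h compound exposure; RNA → RT-PCR → FAM primer extension → HpaI cut → CE fluorescence. Gain/loss-of-signal fitted against DMSO negative control. Background-control readout.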

Assay [20] is described as follows: ATG_PXRE_CIS: Attagene CIS-FACTORIAL HepG2 Assay for human Pregnane X Receptor Element (PXRE) (AID 2282957). As to conditions: HepG2 Attagene CIS-FACTORIAL PXRE reporter, mRNA; actives raise or lower the signal. Summed up: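 Endogenous transcription factor activity in HepG2 was gauged through induction of reporter mRNA driven by a cis-regulating promoter element, sampled 24 h post-treatment. Activity was fitted in both directions against DMSO negative control.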

Signal transducer and activator of transcription 3 (Homo sapiens), sequence (P40763 whole entry, looked up, the tested form may be a part): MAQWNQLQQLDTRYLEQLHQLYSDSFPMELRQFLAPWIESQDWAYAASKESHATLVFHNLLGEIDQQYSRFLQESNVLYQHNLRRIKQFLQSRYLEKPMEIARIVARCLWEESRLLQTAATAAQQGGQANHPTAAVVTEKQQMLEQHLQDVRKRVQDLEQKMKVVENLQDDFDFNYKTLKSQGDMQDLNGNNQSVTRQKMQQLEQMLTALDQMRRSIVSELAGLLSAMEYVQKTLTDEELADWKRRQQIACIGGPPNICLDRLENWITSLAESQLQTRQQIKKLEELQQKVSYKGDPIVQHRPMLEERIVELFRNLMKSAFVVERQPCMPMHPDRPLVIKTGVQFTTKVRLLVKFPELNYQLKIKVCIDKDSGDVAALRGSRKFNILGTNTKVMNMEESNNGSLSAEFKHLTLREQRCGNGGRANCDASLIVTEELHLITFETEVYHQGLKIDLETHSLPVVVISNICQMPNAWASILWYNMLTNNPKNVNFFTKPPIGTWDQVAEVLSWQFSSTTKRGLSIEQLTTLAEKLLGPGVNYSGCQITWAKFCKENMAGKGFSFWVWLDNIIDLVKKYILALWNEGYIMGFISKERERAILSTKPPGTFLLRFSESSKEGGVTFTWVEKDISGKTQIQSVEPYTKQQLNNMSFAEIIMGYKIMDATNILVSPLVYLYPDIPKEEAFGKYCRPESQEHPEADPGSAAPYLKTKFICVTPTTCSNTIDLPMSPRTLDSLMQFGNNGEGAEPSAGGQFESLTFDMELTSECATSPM
Transcription factor Sp1 (Homo sapiens), sequence (P08047 whole entry, looked up, the tested form may be a part): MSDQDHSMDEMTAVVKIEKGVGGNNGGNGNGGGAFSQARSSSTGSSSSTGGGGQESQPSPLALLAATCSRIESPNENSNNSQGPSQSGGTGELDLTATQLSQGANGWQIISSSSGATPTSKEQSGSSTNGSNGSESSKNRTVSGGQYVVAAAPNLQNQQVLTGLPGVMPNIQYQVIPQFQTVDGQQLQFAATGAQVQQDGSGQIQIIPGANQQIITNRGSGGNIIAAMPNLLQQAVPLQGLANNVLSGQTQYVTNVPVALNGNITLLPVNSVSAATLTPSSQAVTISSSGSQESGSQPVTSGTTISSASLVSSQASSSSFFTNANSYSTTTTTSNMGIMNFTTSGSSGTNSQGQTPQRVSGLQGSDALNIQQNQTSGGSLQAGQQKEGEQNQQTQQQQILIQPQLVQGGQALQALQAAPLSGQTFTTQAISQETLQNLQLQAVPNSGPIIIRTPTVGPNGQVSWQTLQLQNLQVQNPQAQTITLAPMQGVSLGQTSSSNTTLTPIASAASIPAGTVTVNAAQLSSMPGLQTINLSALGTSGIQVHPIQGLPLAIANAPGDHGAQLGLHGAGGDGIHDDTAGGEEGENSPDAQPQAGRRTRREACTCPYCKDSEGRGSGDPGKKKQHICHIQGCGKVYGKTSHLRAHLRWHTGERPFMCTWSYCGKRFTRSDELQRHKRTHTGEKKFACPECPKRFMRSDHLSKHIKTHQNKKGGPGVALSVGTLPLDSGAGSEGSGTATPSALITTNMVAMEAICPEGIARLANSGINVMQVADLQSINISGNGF
Hypoxia-inducible factor 1-alpha (Homo sapiens), sequence (Q16665 whole entry, looked up): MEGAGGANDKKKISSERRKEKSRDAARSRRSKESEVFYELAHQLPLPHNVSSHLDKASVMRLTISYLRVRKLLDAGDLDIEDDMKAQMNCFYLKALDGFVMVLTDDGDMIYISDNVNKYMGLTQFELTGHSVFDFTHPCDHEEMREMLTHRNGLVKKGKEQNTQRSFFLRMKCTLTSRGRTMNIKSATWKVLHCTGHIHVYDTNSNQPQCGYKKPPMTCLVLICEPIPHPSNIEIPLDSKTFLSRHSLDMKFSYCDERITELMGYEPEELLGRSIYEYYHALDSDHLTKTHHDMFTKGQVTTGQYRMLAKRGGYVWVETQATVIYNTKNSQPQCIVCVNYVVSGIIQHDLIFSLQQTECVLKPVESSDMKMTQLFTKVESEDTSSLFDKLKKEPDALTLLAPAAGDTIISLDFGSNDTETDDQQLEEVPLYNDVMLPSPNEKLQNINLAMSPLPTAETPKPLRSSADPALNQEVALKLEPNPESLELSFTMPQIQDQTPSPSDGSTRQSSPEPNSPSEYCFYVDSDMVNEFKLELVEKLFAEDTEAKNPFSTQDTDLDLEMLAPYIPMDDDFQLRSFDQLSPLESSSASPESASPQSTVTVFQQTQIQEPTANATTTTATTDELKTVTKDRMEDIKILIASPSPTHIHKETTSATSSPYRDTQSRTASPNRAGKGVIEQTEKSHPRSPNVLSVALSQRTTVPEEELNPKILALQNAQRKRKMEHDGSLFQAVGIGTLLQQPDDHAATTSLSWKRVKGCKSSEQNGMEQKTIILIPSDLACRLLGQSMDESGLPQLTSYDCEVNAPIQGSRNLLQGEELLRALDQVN
Paired box protein Pax-6 (Homo sapiens), sequence (P26367 whole entry, looked up): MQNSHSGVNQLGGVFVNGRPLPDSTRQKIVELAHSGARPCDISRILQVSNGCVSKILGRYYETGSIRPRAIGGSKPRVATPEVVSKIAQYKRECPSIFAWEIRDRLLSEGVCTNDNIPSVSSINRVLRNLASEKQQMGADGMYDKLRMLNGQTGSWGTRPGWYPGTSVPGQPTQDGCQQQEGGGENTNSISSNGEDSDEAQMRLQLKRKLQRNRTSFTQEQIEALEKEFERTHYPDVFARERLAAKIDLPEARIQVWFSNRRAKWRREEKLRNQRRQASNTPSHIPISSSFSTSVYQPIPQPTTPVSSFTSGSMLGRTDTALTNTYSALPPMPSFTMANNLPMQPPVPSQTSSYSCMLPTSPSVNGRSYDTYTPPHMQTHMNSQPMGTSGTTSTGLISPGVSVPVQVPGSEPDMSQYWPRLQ
Hepatocyte nuclear factor 6 (Homo sapiens), sequence (Q9UBC0 whole entry, looked up): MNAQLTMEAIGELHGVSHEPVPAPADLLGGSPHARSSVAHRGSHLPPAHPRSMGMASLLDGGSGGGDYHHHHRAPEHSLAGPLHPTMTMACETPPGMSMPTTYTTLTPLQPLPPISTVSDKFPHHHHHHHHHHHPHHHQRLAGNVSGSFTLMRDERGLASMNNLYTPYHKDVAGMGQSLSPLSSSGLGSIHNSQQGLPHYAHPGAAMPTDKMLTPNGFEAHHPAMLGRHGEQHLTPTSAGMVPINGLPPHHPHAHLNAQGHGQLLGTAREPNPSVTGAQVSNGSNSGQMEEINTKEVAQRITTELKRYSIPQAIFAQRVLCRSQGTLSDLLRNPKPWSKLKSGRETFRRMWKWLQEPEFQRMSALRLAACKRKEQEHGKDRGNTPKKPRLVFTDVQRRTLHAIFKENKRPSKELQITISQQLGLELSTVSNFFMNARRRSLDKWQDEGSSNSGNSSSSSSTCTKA
Heat shock factor protein 1 (Homo sapiens), sequence (Q00613 whole entry, looked up, the tested form may be a part): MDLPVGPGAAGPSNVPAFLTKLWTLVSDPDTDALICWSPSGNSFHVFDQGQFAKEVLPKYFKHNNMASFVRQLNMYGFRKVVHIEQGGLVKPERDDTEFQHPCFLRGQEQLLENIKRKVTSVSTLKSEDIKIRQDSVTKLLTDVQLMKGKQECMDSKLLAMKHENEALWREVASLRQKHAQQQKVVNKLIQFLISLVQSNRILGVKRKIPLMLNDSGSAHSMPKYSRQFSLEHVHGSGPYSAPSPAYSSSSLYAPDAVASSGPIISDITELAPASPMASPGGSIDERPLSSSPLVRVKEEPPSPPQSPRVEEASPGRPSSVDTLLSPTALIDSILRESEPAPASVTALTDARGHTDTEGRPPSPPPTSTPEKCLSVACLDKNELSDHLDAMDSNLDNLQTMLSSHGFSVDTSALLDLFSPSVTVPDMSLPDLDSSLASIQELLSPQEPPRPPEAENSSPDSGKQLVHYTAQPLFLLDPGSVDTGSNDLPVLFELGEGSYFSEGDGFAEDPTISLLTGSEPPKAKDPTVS
Bile acid receptor (Homo sapiens), sequence (Q96RI1 whole entry, looked up): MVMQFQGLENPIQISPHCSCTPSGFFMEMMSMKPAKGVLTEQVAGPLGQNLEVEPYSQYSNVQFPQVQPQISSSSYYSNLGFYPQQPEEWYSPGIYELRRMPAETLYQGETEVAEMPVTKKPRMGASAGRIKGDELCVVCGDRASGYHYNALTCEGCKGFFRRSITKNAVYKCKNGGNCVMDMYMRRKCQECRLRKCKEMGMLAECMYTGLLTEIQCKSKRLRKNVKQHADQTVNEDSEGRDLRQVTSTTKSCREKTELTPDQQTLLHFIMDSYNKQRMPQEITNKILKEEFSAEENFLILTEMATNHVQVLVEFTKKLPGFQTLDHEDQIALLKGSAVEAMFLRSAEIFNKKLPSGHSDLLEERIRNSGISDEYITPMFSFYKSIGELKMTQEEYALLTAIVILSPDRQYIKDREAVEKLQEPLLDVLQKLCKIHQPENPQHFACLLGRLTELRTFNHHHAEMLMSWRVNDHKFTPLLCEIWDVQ

For the compound `Nc1ccc(Oc2cccc(Oc3ccc(N)cc3)c2)cc1`, the concentration at half-maximal activity (AC50) (commonly the concentration at which the activity in the assay is half-maximal) in [1] is 178 µM (active); in assay [2], 24.6 µM (active); in assay [3] it was 181 µM (active); in assay [4], 24.7 µM (active); in assay [5] it was 137 µM (active); in [7], 26.9 µM (active). The concentration at half-maximal activity (AC50) in assay [9] is 160 µM (active); in assay [10] it was 64.6 µM (active); in [12], 71 µM (active); in assay [13], 89.5 µM (active); in assay [14], 14.9 µM (active); in assay [17], 136 µM (active). Also, the AC50 is 173 µM (active) in [18] and 26.8 µM (active) in assay [19]. Besides, the result in assay [6], in [8], in assay [11], in assay [15] and in assay [16] was inactive.
As to `c1ccc(-c2ccccc2-c2ccccc2)cc1`, the call in assay [1], in assay [3], in assay [5], in assay [6], in assay [7] and in assay [8] was inactive. Moreover, the compound was called inactive in [9], in assay [10], in assay [11], in [12], in assay [13] and in assay [14]. Further, the compound was classed as inactive in assay [15], in assay [18] and in assay [19]. In addition, the AC50 in assay [4] is 100 µM (active); in [20], 5.73 µM (active); in assay [16], 100 µM (active); in assay [17], 100 µM (active).
Take `O=C(O)C(F)(F)C(F)(F)OC(F)(F)F`: the outcome in [1], in assay [3], in assay [4], in assay [5], in [6] and in assay [7] was inactive. The compound was called inactive in assay [8], in assay [9], in assay [10], in [11], in assay [12] and in assay [13]. The compound was classed as inactive in assay [14], in assay [15], in assay [16], in assay [17], in assay [18] and in assay [19].
Regarding `CC(C)(C)C(=O)CC(=O)C(F)(F)C(F)(F)C(F)(F)F`, the call in assay [1], in assay [3], in assay [4], in assay [5], in [6] and in [7] was inactive. Further, the call in assay [8], in [9], in assay [10], in assay [11], in [12] and in assay [13] was inactive. Besides, the result in [14], in assay [15], in assay [16], in [17], in assay [18] and in assay [19] was inactive.
